According to paper PMC5540273 (PLoS ONE, 2017):

What follows are molecules tested on ITK. Conditions: concentration: 1 μM,replicates: in singlicate; n = 1.
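Further: KINOMEscan kinase panel screen.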

Structure (SMILES) | %Inh [%]
COc1ccc(Nc2nccc(N3CCC(NC(=O)c4cccc(C#N)c4)C3)n2)cc1 (stereo not shown) [GSK1379730] | 14
Cl.c1ccc(Oc2ccc(Nc3ccnc4cc(-c5ccc(CN6CCNCC6)o5)ccc34)cc2)nc1 [GW567142] | 2
O=C(Nc1ccc(Oc2ccc3nc(NC(=O)C4CC4)cn3n2)c(F)c1)c1cccn(-c2ccccc2)c1=O | 1
Cl.Cl.NC[C@H](CC1CCCCC1)NC(=O)c1ccc(-c2ccnc3[nH]ccc23)s1 [GSK1581428] | 5
COC(=O)Nc1nc2cc(Oc3ccc(NC(=O)Nc4cc(C(F)(F)F)ccc4Cl)cc3)ccc2[nH]1.Cl [GW697465] | 12
CC(C(=O)NC1CCN(c2ccnc(Nc3ccc(F)cc3)n2)C1)c1ccc(Cl)cc1 (stereo not shown) [GSK1379713] | 10
O=C(NCC1CC1)c1ccc(-c2cc(C(=O)NC3CC3)ccc2F)cc1 [GW810445] | 0
CCN1CCN(CCCC(=O)Nc2n[nH]c3nc(-c4ccc(O)cc4)c(Br)cc23)CC1 [SB-731579] | 98.8
Cc1nnc(-c2ccc3occ(-c4ccc(S(C)=O)cc4)c3n2)o1 (stereo not shown) | 8
CC(C)S(=O)(=O)N1CCN(Cc2ccc3c(c2)nc(NC(=O)c2ccsc2)n3C[C@H](O)c2ccccc2)CC1 [GW635815] | 97.6
Cn1ccc2ncnc(Oc3ccc(NC(=O)Nc4cccc(C(F)(F)F)c4)c(Cl)c3)c21 | 1
Cn1ccc2ncnc(Oc3ccc(NC(=O)Nc4ccnc(C(F)(F)F)c4)c(Cl)c3)c21 | 0
Cc1cccc2c(-c3ccncc3)c(-c3ccc(F)cc3)nn12.Cl [GW461487] | 5
Cc1ccc2c(-c3ccnc(Nc4ccc(C(F)(F)F)cc4)n3)cnn2n1 [GW819776] | 10
Cc1n[nH]c2cc(Nc3ccnc(Nc4cccc(CN5CCOCC5)c4)n3)ccc12 [GW682569] | 1
CCn1c(-c2nonc2N)nc2cncc(Br)c21 [SB-738004] | 0
CN1CCN(CCCNc2nccc(-c3c(-c4ccc(F)cc4)nn4cc(C(N)=O)ccc34)n2)CC1 [GW622475] | 10
Nc1nccc(-c2ccc3c(N)n[nH]c3c2)n1 [GSK1034945] | 14
Cc1ccc(C(=O)Nc2ccc(Oc3ccc4nc(NC(=O)C5CC5)cn4c3)c(F)c2)c(=O)n1-c1ccccc1 | 57
Cn1ccc2ncnc(Oc3ccc(NC(=O)Nc4cncc(C(F)(F)F)c4)c(Cl)c3)c21 | 0
NC(=O)Nc1sc(-c2ccc(F)cc2)cc1C(N)=O [GW789449] | 26
Cn1ccc2ncnc(Oc3ccc(NC(=O)Nc4cc(C(C)(C)C)on4)c(Cl)c3)c21 | 16
COC(=O)c1cccc(NC(=O)NC2CCN(c3ccnc(Nc4cc(OC)c(OC)c(OC)c4)n3)C2)c1 (stereo not shown) [GSK1379767] | 11
O=C(Nc1ccccc1)c1cccc(Oc2ccc3nccn3n2)c1 | 0

What follows are molecules tested on JAK1(JH1domain-catalytic). Conditions: concentration: 1 μM,replicates: in singlicate; n = 1.

Structure (SMILES) | %Inh [%]
Cn1ccc2ncnc(Oc3ccc(NC(=O)Nc4cnn(C(C)(C)C)c4)c(Cl)c3)c21 | 6
COc1cc2ncn(-c3cc(OCC4CCCCC4)c(C(N)=O)s3)c2cc1OC [GSK204559] | 0
COc1cccc(CNC(=O)NC2CCN(c3ccnc(Nc4cc(OC)c(OC)c(OC)c4)n3)C2)c1 (stereo not shown) [GSK1379765] | 13
Cn1ccc2ncnc(Oc3ccc(NC(=O)Nc4cccc(C(F)(F)F)c4)c(F)c3)c21 | 11
CNC(=O)c1ccccc1Nc1nc(Nc2cccc(CS(C)(=O)=O)c2)ncc1C.O=CO [GSK1520489] | 84
C[C@@H](Oc1cc(-n2cnc3cc(-c4cnn(C)c4)ccc32)sc1C(N)=O)c1ccccc1Cl [GSK580432] | 0
COc1cc(Nc2nccc(N3CCC(NC(=O)c4cccc(C#N)c4)C3)n2)cc(OC)c1OC (stereo not shown) [GSK1379751] | 0
Cc1ccn2nc(-c3ccc(F)cc3)c(-c3ccncc3)c2c1.Cl [GW457859] | 16
CN1CCN(CCNc2nc3cc(Oc4ccc(NC(=O)Nc5cc(C(F)(F)F)ccc5F)cc4)ccc3[nH]2)CC1.Cl.Cl [GW768504] | 28
NC(=O)c1ccc(-c2cc3ncnc(SCC(=O)O)c3s2)cc1 | 0
CC(=O)c1c(-c2ccncc2)[nH]c(-c2ccncc2)c1C [GW493036] | 12
O=C(Nc1cccc(C(F)(F)F)c1)c1cccc(Oc2ccc3nccn3n2)c1 | 2
CC(=O)Nc1nc2cnc(Nc3cc(NC(=O)c4cccc(CC(C)(C)C#N)c4)ccc3C)nc2s1 | 27
COc1ccc(Nc2nccc(N3CCC(NC(=O)c4cccc(C#N)c4)C3)n2)cc1 (stereo not shown) [GSK1379730] | 6
Cl.c1ccc(Oc2ccc(Nc3ccnc4cc(-c5ccc(CN6CCNCC6)o5)ccc34)cc2)nc1 [GW567142] | 21
O=C(Nc1ccc(Oc2ccc3nc(NC(=O)C4CC4)cn3n2)c(F)c1)c1cccn(-c2ccccc2)c1=O | 8
Cl.Cl.NC[C@H](CC1CCCCC1)NC(=O)c1ccc(-c2ccnc3[nH]ccc23)s1 [GSK1581428] | 56
COC(=O)Nc1nc2cc(Oc3ccc(NC(=O)Nc4cc(C(F)(F)F)ccc4Cl)cc3)ccc2[nH]1.Cl [GW697465] | 21
CC(C(=O)NC1CCN(c2ccnc(Nc3ccc(F)cc3)n2)C1)c1ccc(Cl)cc1 (stereo not shown) [GSK1379713] | 5

Structure (SMILES) | %Inh [%]
O=C(NCC1CC1)c1ccc(-c2cc(C(=O)NC3CC3)ccc2F)cc1 [GW810445] | 0
CCN1CCN(CCCC(=O)Nc2n[nH]c3nc(-c4ccc(O)cc4)c(Br)cc23)CC1 [SB-731579] | 23
Cc1nnc(-c2ccc3occ(-c4ccc(S(C)=O)cc4)c3n2)o1 (stereo not shown) | 8
CC(C)S(=O)(=O)N1CCN(Cc2ccc3c(c2)nc(NC(=O)c2ccsc2)n3C[C@H](O)c2ccccc2)CC1 [GW635815] | 5
Cn1ccc2ncnc(Oc3ccc(NC(=O)Nc4cccc(C(F)(F)F)c4)c(Cl)c3)c21 | 0
Cn1ccc2ncnc(Oc3ccc(NC(=O)Nc4ccnc(C(F)(F)F)c4)c(Cl)c3)c21 | 1
Cc1cccc2c(-c3ccncc3)c(-c3ccc(F)cc3)nn12.Cl [GW461487] | 8
Cc1ccc2c(-c3ccnc(Nc4ccc(C(F)(F)F)cc4)n3)cnn2n1 [GW819776] | 4
Cc1n[nH]c2cc(Nc3ccnc(Nc4cccc(CN5CCOCC5)c4)n3)ccc12 [GW682569] | 48
CCn1c(-c2nonc2N)nc2cncc(Br)c21 [SB-738004] | 18
CN1CCN(CCCNc2nccc(-c3c(-c4ccc(F)cc4)nn4cc(C(N)=O)ccc34)n2)CC1 [GW622475] | 5
Nc1nccc(-c2ccc3c(N)n[nH]c3c2)n1 [GSK1034945] | 0
Cc1ccc(C(=O)Nc2ccc(Oc3ccc4nc(NC(=O)C5CC5)cn4c3)c(F)c2)c(=O)n1-c1ccccc1 | 14
Cn1ccc2ncnc(Oc3ccc(NC(=O)Nc4cncc(C(F)(F)F)c4)c(Cl)c3)c21 | 0
NC(=O)Nc1sc(-c2ccc(F)cc2)cc1C(N)=O [GW789449] | 91.4
Cn1ccc2ncnc(Oc3ccc(NC(=O)Nc4cc(C(C)(C)C)on4)c(Cl)c3)c21 | 6
COC(=O)c1cccc(NC(=O)NC2CCN(c3ccnc(Nc4cc(OC)c(OC)c(OC)c4)n3)C2)c1 (stereo not shown) [GSK1379767] | 9
O=C(Nc1ccccc1)c1cccc(Oc2ccc3nccn3n2)c1 | 0
